tim23-1 inh: tim23-1 yeast growth inhibition | S. cerevisiae tim23-1 growth, BacTiter-Glo luminescence, 24 h | inhibition, % at 20 µM | hit rate 1.3% among 330,000 | AID 463212;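 active = growth inhibition of the mutant yeast at or above 50%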;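 note: temperature-sensitive mutant grown at 25 °C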
V-ATPase pH: regulators of yeast V-ATPase proton transport; S. cerevisiae, pHLuorin cytosolic pH fluorescence; AID 504577; hit rate 0.37% among 350,000; response, % at 10 µM; in the data active = response mostly above about 7.3%, no sharp cut-off; inactive = mostly below about 5.4%; note: actives read high
tim10-1 inh: inhibits growth of tim10-1 mutant yeast | S. cerevisiae tim10-1 ts strain growth, BacTiter-Glo, 24 h | inhibition, % at 20 µM | hit rate 2.2% among 330,000 | AID 463190;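 active = inhibition of at least 40%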;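 note: mutant grown at 25 °C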
TIM10 inh: inhibits growth of TIM10 yeast strain; hit rate 1.4% among 330,000; S. cerevisiae TIM10 strain growth, BacTiter-Glo luminescence, 24 h; inhibition, % at 10 µM;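 active = inhibition of 40% or more at the single tested concentration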;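 note: wild-type TIM10 isogenic control strain grown at permissive 25 °C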
PfHsp90 yeast 2: inhibits growth of yeast expressing Plasmodium falciparum Hsp90. S. cerevisiae expressing PfHsp90, BacTiter-Glo ATP, 48 h; yeast lacking PDR1 and PDR3 efflux regulators. inhibition, % at 9.4 µM. hit rate 0.32% among 310,000;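 active = every replicate shows inhibition above about 80%, whatever the replicate mean, limit read from the data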
tim10 confirm: confirmation of TIM10 yeast growth inhibitors; S. cerevisiae tim10 strain growth, BacTiter-Glo luminescence, 24 h; AID 463215; inhibition, % at 10 µM; hit rate 63% among 4,600; shares compounds with TIM10 inh;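 active = inhibition of yeast growth at or above a set limit in either of two replicates at 10 µM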; note: this counterscreen used the strain with wild-type TIM10
tim23-1 conf: confirmation of tim23-1 mutant yeast growth inhibitors | AID 463218 | inhibition, % at 20 µM | shares compounds with tim23-1 inh | S. cerevisiae tim23-1 growth, BacTiter-Glo luminescence, 24 h | hit rate 83% among 4,400;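 active = inhibition above about 39% in either of two replicate wells at 20 µM, limit read from the data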;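 note: temperature-sensitive tim23-1 mutant grown at 25 °C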
Each line names hits and unclear results; the compound was inactive in the other large screens (follow-up assays come after a bar, where shown). Only some compounds are listed: those with a hit (about 3.7% of all), similar ones and a draw of the others.

c1ccc(-c2nc3cccnc3nc2-c2ccccc2)cc1	none
c1coc(CNc2ncnc3sc4c(c23)CCCCC4)c1	none
COc1ccc(Nc2nc3ccccc3nc2C)cc1	none
COc1ccc(CN2CCC(n3nccc3NC(=O)C3CC3)CC2)cc1O	none
COC(=O)[C@H]1C[C@@]2(O)CN(S(=O)(=O)c3ccc(C)cc3)C[C@@]2(OC(=O)NCC2CCCCC2)C[C@H]1C(=O)OC	none (no result: tim23-1 inh, tim10-1 inh, TIM10 inh, PfHsp90 yeast 2)
O/N=C/c1ccccc1OCc1ccc(Cl)cc1	tim23-1 inh 51.8, TIM10 inh 42.5 | tim10 confirm inactive | tim23-1 conf 58.5
O=C(N/N=C/C(Br)=C\c1ccccc1)c1cccs1	tim23-1 inh 70.9, TIM10 inh 44.0 (no result: PfHsp90 yeast 2) | tim10 confirm 39.8 | tim23-1 conf 69.3
Cc1nc(C)c(-c2csc(Nc3ccccn3)n2)s1	tim23-1 inh 53.6, TIM10 inh 48.1 | tim10 confirm 47.2 | tim23-1 conf 45.4
Cc1ccc(S(=O)(=O)N2C[C@H]3[C@H]4C(=O)N(c5ccccc5)C(=O)[C@H]4C[C@H](OC(=O)Nc4c(C)noc4C)[C@@]3(O)C2)cc1	none (no result: tim23-1 inh, tim10-1 inh, TIM10 inh, PfHsp90 yeast 2)
N#Cc1cnc(=S)n(-c2cc(C(F)(F)F)cc(C(F)(F)F)c2)c1N	none (no result: tim23-1 inh, tim10-1 inh, TIM10 inh, PfHsp90 yeast 2)
CCOc1ccccc1/C=c1\sc2ncnn2c1=O	tim23-1 inh 60.0, TIM10 inh 43.1 (no result: PfHsp90 yeast 2) | tim10 confirm 31.7 | tim23-1 conf 73.9
CN(C(=O)COC(=O)c1cc2ccccc2cc1O)c1ccccc1	tim23-1 inh 61.5, TIM10 inh 40.4 | tim10 confirm 46.6 | tim23-1 conf 48.4
CC(=O)Nc1sc2c(c1C(c1ccc(Cl)cc1)N1CCOCC1)CCCC2 (stereo not given)	tim23-1 inh 50.5, TIM10 inh 41.2 | tim10 confirm inactive | tim23-1 conf 55.1
CCN(c1ccccc1)S(=O)(=O)c1cccc(C(=O)NCCN2CCOCC2)c1	none
O=C1Nc2ccc(Br)cc2/C1=C/C(=O)c1ccc2c(c1)OCO2	tim23-1 inh 72.6, TIM10 inh 52.8, PfHsp90 yeast 2 106.0 | tim10 confirm 64.2 | tim23-1 conf inactive
CCN1CCN(C(=O)c2ccc(-c3nc4ccccc4s3)s2)CC1	none
Cc1cc(NC(=O)Cn2cnc3sc(C)c(C)c3c2=O)no1	none (no result: V-ATPase pH, PfHsp90 yeast 2)
O=C1C(=O)c2ccc(-c3ccccc3)cc2-c2ccccc21	tim23-1 inh 59.2, TIM10 inh 43.9 (no result: PfHsp90 yeast 2) | tim10 confirm 61.2 | tim23-1 conf 55.8
O=C(Nc1cccc(Br)c1)c1ccn[nH]1	tim23-1 inh 57.1, TIM10 inh 59.2 | tim10 confirm 40.7 | tim23-1 conf 59.8
Cc1ccc(O)c(N=NC2=C(O)CC(C)(C)CC2=O)c1	tim23-1 inh 61.4, TIM10 inh 42.8 | tim10 confirm inactive | tim23-1 conf 52.2
CC(=O)SC(C[N+](=O)[O-])c1cn(C(C)=O)c2ccccc12 (stereo not given)	tim23-1 inh 88.7, TIM10 inh 79.8, PfHsp90 yeast 2 124.3 | tim10 confirm 85.9 | tim23-1 conf inactive
CNC(=S)N/N=C/c1cn(Cc2ccc(F)cc2)c2ccccc12	tim23-1 inh 51.3, TIM10 inh 40.2 | tim10 confirm 49.2 | tim23-1 conf 38.5
Cc1ccc2c(c1)C(=O)C(=O)N2Cc1ccc(C(F)(F)F)cc1	tim23-1 inh 81.9, TIM10 inh 41.3, PfHsp90 yeast 2 149.8 | tim10 confirm 58.1 | tim23-1 conf 31.9
COC1C(CO)OC(n2c3c(Cl)cccc3c3c4c(c5c6cccc(Cl)c6[nH]c5c32)C(=O)NC4=O)C(O)C1O (stereo not given)	none (no result: tim23-1 inh, tim10-1 inh, TIM10 inh)
C=CCS/C(N)=N\N=C\c1c(O)ccc2ccccc12	tim23-1 inh 52.5, TIM10 inh 52.9 | tim10 confirm 41.5 | tim23-1 conf 71.3
Cc1ccc(S(=O)(=O)N2CCN(CCOc3cccc(C)c3)CC2)cc1	none
Cc1ccc2cc3cc(C(=O)NCCCN4CCCCCC4)oc3nc2c1	tim23-1 inh 50.6, TIM10 inh 58.3 | tim10 confirm inactive | tim23-1 conf inactive
CCn1c2ccccc2nc2cc3c(cc21)c(Cl)c(=O)c1ccccc13	none (no result: tim23-1 inh, tim10-1 inh, TIM10 inh, PfHsp90 yeast 2)
CC(C)(C)n1cnc2cc(NCc3ccc(Br)cc3)ccc21	tim23-1 inh 54.2, TIM10 inh 52.6 | tim10 confirm 37.5 | tim23-1 conf 69.2
CC(=O)c1ccc(NC(=S)N2CCN(c3cccc(Cl)c3)CC2)cc1	none
O=C(NCCC1=CCCCC1)C1CCN(C(=O)Cc2ccccc2)CC1	none
O=C1CC2(CCN(C(=O)c3ccccc3Cl)CC2)Oc2ccccc21	none

Source: PubChem (several laboratories)
